# ± gives the standard deviation of the averaged measurements.
# Tests used:
# Assay in all cases: promoter activity interaction Z-score (Lux/OD deviation from empty-vector control); higher = stronger promoter induction by the compound
# [1] = tested on: E. coli BW25113 acrABp lux reporter
# Outline: (§1)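 At 37°C, E. coli BW25113 reporter cultures in 40 µl LB Lennox in 384-well plates were read for OD600 and luminescence every 30 min for 12 h. Windows were 0–8 h for wild type and 1–9 h for deletion strains, and wells under 10% of the median growth value were removed. The score is the Z-transformed residual of growth-normalised luminescence against a control fit.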
# [2] = tested on: E. coli BW25113 marRABp lux reporter
# Outline: as §1
# [3] = tested on: E. coli BW25113 micFp lux reporter
# Outline: as §1
# [4] = tested on: E. coli BW25113 ompFp lux reporter
# Outline: as §1
# [5] = tested on: E. coli BW25113 robp lux reporter
# Outline: as §1
# [6] = tested on: E. coli BW25113 soxSp lux reporter
# Outline: as §1
# [7] = tested on: E. coli BW25113 tolCp lux reporter
# Outline: as §1
# [8] = 8.6 µg/ml, genetic background: wild type
# [9] = 8.6 µg/ml, genetic background: ΔmarA
# [10] = 8.6 µg/ml, genetic background: Δrob
# [11] = 8.6 µg/ml, genetic background: ΔsoxS
# [12] = 17.1 µg/ml, genetic background: wild type
# [13] = 17.1 µg/ml, genetic background: ΔmarA
# [14] = 17.1 µg/ml, genetic background: Δrob
# [15] = 17.1 µg/ml, genetic background: ΔsoxS
# [16] = 34.3 µg/ml, genetic background: wild type
# [17] = 34.3 µg/ml, genetic background: ΔmarA
# [18] = 34.3 µg/ml, genetic background: Δrob
# [19] = 34.3 µg/ml, genetic background: ΔsoxS
# [20] = 68.6 µg/ml, genetic background: wild type
# [21] = 68.6 µg/ml, genetic background: ΔmarA
# [22] = 68.6 µg/ml, genetic background: Δrob
# [23] = 68.6 µg/ml, genetic background: ΔsoxS
compound,measurement,setting,value
Nc1ccc(C(=O)O)cc1 [4-Aminobenzoic acid],promoter activity interaction Z-score,[1]; [8],-0.327 ± 0.11
same,promoter activity interaction Z-score,[1]; [9],-0.528 ± 0.3
same,promoter activity interaction Z-score,[1]; [10],0.0646 ± 0.18
same,promoter activity interaction Z-score,[1]; [11],0.357 ± 0.28
same,promoter activity interaction Z-score,[1]; [12],0.051 ± 0.24
same,promoter activity interaction Z-score,[1]; [13],-0.48 ± 0.058
same,promoter activity interaction Z-score,[1]; [14],0.185 ± 0.16
same,promoter activity interaction Z-score,[1]; [15],0.299 ± 0.26
same,promoter activity interaction Z-score,[1]; [16],-0.112 ± 0.046
same,promoter activity interaction Z-score,[1]; [17],-0.447 ± 1.1
same,promoter activity interaction Z-score,[1]; [18],-0.379 ± 0.054
same,promoter activity interaction Z-score,[1]; [19],0.511 ± 1.2
same,promoter activity interaction Z-score,[1]; [20],0.119 ± 0.39
same,promoter activity interaction Z-score,[1]; [21],1.54 ± 0.67
same,promoter activity interaction Z-score,[1]; [22],1.31 ± 0.45
same,promoter activity interaction Z-score,[1]; [23],1.66 ± 1.3
same,promoter activity interaction Z-score,[2]; [8],0.0884 ± 0.35
same,promoter activity interaction Z-score,[2]; [9],0.463 ± 0.36
same,promoter activity interaction Z-score,[2]; [10],0.185 ± 0.28
same,promoter activity interaction Z-score,[2]; [11],0.0813 ± 0.12
same,promoter activity interaction Z-score,[2]; [12],0.277 ± 0.097
same,promoter activity interaction Z-score,[2]; [13],0.444 ± 0.14
same,promoter activity interaction Z-score,[2]; [14],0.444 ± 0.27
same,promoter activity interaction Z-score,[2]; [15],-0.00694 ± 0.024
same,promoter activity interaction Z-score,[2]; [16],0.29 ± 0.32
same,promoter activity interaction Z-score,[2]; [17],-0.226 ± 0.0094
same,promoter activity interaction Z-score,[2]; [18],-0.189 ± 0.33
same,promoter activity interaction Z-score,[2]; [19],0.117 ± 0.0092
same,promoter activity interaction Z-score,[2]; [20],0.174 ± 0.024
same,promoter activity interaction Z-score,[2]; [21],1.1 ± 0.03
same,promoter activity interaction Z-score,[2]; [22],0.919 ± 0.45
same,promoter activity interaction Z-score,[2]; [23],0.753 ± 0.38
same,promoter activity interaction Z-score,[3]; [8],0.00335 ± 0.11
same,promoter activity interaction Z-score,[3]; [9],0.0686 ± 0.11
same,promoter activity interaction Z-score,[3]; [10],0.0394 ± 0.14
same,promoter activity interaction Z-score,[3]; [11],0.675 ± 0.52
same,promoter activity interaction Z-score,[3]; [12],0.408 ± 0.1
same,promoter activity interaction Z-score,[3]; [13],0.209 ± 0.16
same,promoter activity interaction Z-score,[3]; [14],0.289 ± 0.15
same,promoter activity interaction Z-score,[3]; [15],0.578 ± 0.075
same,promoter activity interaction Z-score,[3]; [16],0.901 ± 0.57
same,promoter activity interaction Z-score,[3]; [17],0.213 ± 0.23
same,promoter activity interaction Z-score,[3]; [18],0.391 ± 0.17
same,promoter activity interaction Z-score,[3]; [19],1.38 ± 0.55
same,promoter activity interaction Z-score,[3]; [20],1.16 ± 0.52
same,promoter activity interaction Z-score,[3]; [21],0.44 ± 0.26
same,promoter activity interaction Z-score,[3]; [22],1.42 ± 0.091
same,promoter activity interaction Z-score,[3]; [23],1.7 ± 0.14
same,promoter activity interaction Z-score,[4]; [8],-0.317 ± 0.4
same,promoter activity interaction Z-score,[4]; [9],0.283 ± 0.085
same,promoter activity interaction Z-score,[4]; [10],0.0614 ± 0.37
same,promoter activity interaction Z-score,[4]; [11],0.333 ± 0.36
same,promoter activity interaction Z-score,[4]; [12],0.0303 ± 0.3
same,promoter activity interaction Z-score,[4]; [13],0.284 ± 0.18
same,promoter activity interaction Z-score,[4]; [14],0.709 ± 0.41
same,promoter activity interaction Z-score,[4]; [15],0.198 ± 0.39
same,promoter activity interaction Z-score,[4]; [16],-0.722 ± 0.31
same,promoter activity interaction Z-score,[4]; [17],-0.0385 ± 0.32
same,promoter activity interaction Z-score,[4]; [18],-1.06 ± 0.97
same,promoter activity interaction Z-score,[4]; [19],0.199 ± 1.1
same,promoter activity interaction Z-score,[4]; [20],-0.481 ± 0.17
same,promoter activity interaction Z-score,[4]; [21],1.24 ± 0.08
same,promoter activity interaction Z-score,[4]; [22],1.09 ± 0.2
same,promoter activity interaction Z-score,[4]; [23],0.488 ± 0.83
same,promoter activity interaction Z-score,[5]; [8],0.134 ± 0.3
same,promoter activity interaction Z-score,[5]; [9],0.171 ± 0.2
same,promoter activity interaction Z-score,[5]; [10],0.341 ± 0.11
same,promoter activity interaction Z-score,[5]; [11],0.571 ± 0.73
same,promoter activity interaction Z-score,[5]; [12],0.745 ± 0.54
same,promoter activity interaction Z-score,[5]; [13],1.04 ± 0.39
same,promoter activity interaction Z-score,[5]; [14],0.56 ± 0.27
same,promoter activity interaction Z-score,[5]; [15],0.303 ± 0.42
same,promoter activity interaction Z-score,[5]; [16],0.118 ± 0.27
same,promoter activity interaction Z-score,[5]; [17],0.355 ± 0.34
same,promoter activity interaction Z-score,[5]; [18],-0.251 ± 0.88
same,promoter activity interaction Z-score,[5]; [19],-0.337 ± 0.84
same,promoter activity interaction Z-score,[5]; [20],0.598 ± 0.44
same,promoter activity interaction Z-score,[5]; [21],1.92 ± 1.2
same,promoter activity interaction Z-score,[5]; [22],2.53 ± 2.5
same,promoter activity interaction Z-score,[5]; [23],2.68 ± 1.7
same,promoter activity interaction Z-score,[6]; [8],0.154 ± 0.019
same,promoter activity interaction Z-score,[6]; [9],0.4615 ± 0.00081
same,promoter activity interaction Z-score,[6]; [10],0.443 ± 0.19
same,promoter activity interaction Z-score,[6]; [11],0.4 ± 0.53
same,promoter activity interaction Z-score,[6]; [12],0.18 ± 0.23
same,promoter activity interaction Z-score,[6]; [13],0.618 ± 0.11
same,promoter activity interaction Z-score,[6]; [14],0.555 ± 0.098
same,promoter activity interaction Z-score,[6]; [15],0.287 ± 0.083
same,promoter activity interaction Z-score,[6]; [16],0.259 ± 0.017
same,promoter activity interaction Z-score,[6]; [17],0.436 ± 0.14
same,promoter activity interaction Z-score,[6]; [18],0.48 ± 0.11
same,promoter activity interaction Z-score,[6]; [19],0.363 ± 0.93
same,promoter activity interaction Z-score,[6]; [20],-0.597 ± 0.028
same,promoter activity interaction Z-score,[6]; [21],0.693 ± 0.26
same,promoter activity interaction Z-score,[6]; [22],0.532 ± 0.4
same,promoter activity interaction Z-score,[6]; [23],-0.372 ± 0.24
same,promoter activity interaction Z-score,[7]; [8],-0.592 ± 1.1
same,promoter activity interaction Z-score,[7]; [9],0.924 ± 0.68
same,promoter activity interaction Z-score,[7]; [10],-0.26 ± 0.81
same,promoter activity interaction Z-score,[7]; [11],0.91 ± 0.25
same,promoter activity interaction Z-score,[7]; [12],-0.356 ± 1
same,promoter activity interaction Z-score,[7]; [13],0.371 ± 2.1
same,promoter activity interaction Z-score,[7]; [14],0.781 ± 1.4
same,promoter activity interaction Z-score,[7]; [15],-0.463 ± 0.096
same,promoter activity interaction Z-score,[7]; [16],0.348 ± 0.41
same,promoter activity interaction Z-score,[7]; [17],0.458 ± 1.9
same,promoter activity interaction Z-score,[7]; [18],0.119 ± 0.56
same,promoter activity interaction Z-score,[7]; [19],1.86 ± 0.96
same,promoter activity interaction Z-score,[7]; [20],0.28 ± 0.49
same,promoter activity interaction Z-score,[7]; [21],2.27 ± 0.56
same,promoter activity interaction Z-score,[7]; [22],0.498 ± 0.67
same,promoter activity interaction Z-score,[7]; [23],1.22 ± 0.073
